PubChem BioAssay AID1159580 (chemical genetic matrix, 2015)
In all, about 5,500 compounds went through this assay and about 2,000 (36%) were called active. Another 18% or so got no clear call; they are omitted. Rule as the data show it: active = normalized growth mostly below about 0.91 (no sharp cut-off); inconclusive = no clear call, values can overlap the other calls; inactive = mostly above about 0.92. This is one part of the list.

Assay: chemical genetic growth profiling, strain panel (AID 1159580);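 also: tested at 20 µM; growth read once vehicle control cultures reached saturation at 30 °C; 1 = growth at the plate median or of vehicle wells; lower values mean less growth of the strain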
Conditions: S. cerevisiae deletion strains, growth OD

Measured: normalized growth

C=C1CCC(=O)C(C)CCC2C1CC2(C)C (stereo unspecified)
active: locus YKR001C, strain vps1, active compounds read low 0.864
inactive: locus YAL013W, strain DEP1, active compounds read low 1.01 | locus YBR021W, strain FUR4, active compounds read low 1 | locus YBR229C, strain ROT2, active compounds read low 1.02 | locus YCL029C, strain bik1, active compounds read low 0.993 | locus YDL035C, strain GPR1, active compounds read low 1 | locus YDL074C, strain BRE1, active compounds read low 1 | locus YDL101C, strain DUN1, active compounds read low 1.03 | locus YDL134C, strain PPH21, active compounds read low 1.03 | locus YDL185W, strain tfp1, active compounds read low 1 | locus YDL192W, strain arf1, active compounds read low 0.972 | locus YDR101C, strain arx1, active compounds read low 0.987 | locus YDR150W, strain NUM1, active compounds read low 1.02 | locus YDR162C, strain NBP2, active compounds read low 1.06 | locus YDR318W, strain mcm21, active compounds read low 0.998 | locus YDR388W, active compounds read low 0.997 | locus YDR502C, strain sam2, active compounds read low 1 | locus YEL061C, strain CIN8, active compounds read low 1.01 | locus YER110C, active compounds read low 0.99 | locus YER155C, strain BEM2, active compounds read low 1.02 | locus YER167W, strain BCK2, active compounds read low 1.01 | locus YGL078C, strain dbp3, active compounds read low 0.995 | locus YGL086W, strain mad1, active compounds read low 0.986 | locus YGL248W, strain PDE1, active compounds read low 1.03 | locus YGR135W, strain pre9, active compounds read low 1.01 | locus YGR252W, strain gcn5, active compounds read low 1 | locus YHR030C, strain SLT2, active compounds read low 1.02 | locus YHR079C, strain IRE1 (second series), active compounds read low 0.984 | locus YHR094C, strain hxt1, active compounds read low 0.996 | locus YHR129C, strain ARP1, active compounds read low 1.02 | locus YHR200W, strain rpn10, active compounds read low 0.995 | locus YIL066C, strain RNR3, active compounds read low 1.02 | locus YIL073C, strain SPO22, active compounds read low 0.971 | locus YIL125W, strain kgd1, active compounds read low 0.987 | locus YIR030C, strain dcg1, active compounds read low 0.998 | locus YJL095W, strain BCK1, active compounds read low 1.02 | locus YJL134W, strain LCB3, active compounds read low 1.02 | locus YJL168C, strain set2, active compounds read low 1.01 | locus YJL187C, strain SWE1 (second series), active compounds read low 1.03 | locus YJR043C, strain POL32, active compounds read low 1.03 | locus YKL009W, strain mrt4, active compounds read low 0.976 | locus YKL068W, active compounds read low 1.01 | locus YKL085W, strain MDH1 (second series), active compounds read low 0.99 | locus YKL085W, strain MDH1, active compounds read low 0.99 | locus YLR039C, strain RIC1, active compounds read low 1.01 | locus YLR058C, strain SHM2, active compounds read low 1.02 | locus YLR102C, strain apc9, active compounds read low 0.994 | locus YLR262C, strain YPT6, active compounds read low 1.03 | locus YLR268W, strain sec22, active compounds read low 0.985 | locus YLR330W, strain CHS5, active compounds read low 1.02 | locus YLR342W, strain FKS1 (second series), active compounds read low 1.01 | locus YLR371W, strain rom2, active compounds read low 0.994 | locus YLR418C, strain cdc73, active compounds read low 1.01 | locus YML016C, strain PPZ1, active compounds read low 1.02 | locus YML032C, strain rad52, active compounds read low 0.997 | locus YML124C, strain tub3, active compounds read low 0.995 | locus YMR078C, strain ctf18, active compounds read low 1 | locus YMR223W, strain ubp8, active compounds read low 1.01 | locus YMR263W, strain SAP30, active compounds read low 1.03 | locus YMR307W, strain GAS1, active compounds read low 1.08 | locus YNL067W, strain RPL9B, active compounds read low 1.02 | locus YNL233W, strain BNI4, active compounds read low 1.03 | locus YNL250W, strain rad50, active compounds read low 1.01 | locus YNL271C, strain bni1, active compounds read low 0.999 | locus YNL298W, strain CLA4, active compounds read low 1.03 | locus YNL307C, strain MCK1, active compounds read low 0.995 | locus YNR052C, strain pop2, active compounds read low 0.989 | locus YOL006C, strain TOP1, active compounds read low 1.03 | locus YOL012C, strain htz1 0.879 | locus YOL147C, strain pex11, active compounds read low 0.987 | locus YOR061W, strain CKA2, active compounds read low 1.02 | locus YOR069W, strain VPS5, active compounds read low 1.02 | locus YOR136W, strain idh2, active compounds read low 0.991 | locus YOR144C, strain elg1, active compounds read low 0.987 | locus YOR184W, strain ser1, active compounds read low 0.977 | locus YOR316C, strain cot1, active compounds read low 0.998 | locus YPR119W, strain clb2, active compounds read low 0.983 | locus YPR141C, strain kar3, active compounds read low 0.994 | locus YPR163C, strain tif3, active compounds read low 0.997 | locus YPR167C, strain met16, active compounds read low 0.99 | strain wtn01, active compounds read low 0.966
